Measurements from the supplement of paper PMC10849652.
About 7,900 targets were measured; listed, in parts, are those with a hit and a random draw of the rest. About 0.6% of all pairs of compound and target were hits. A number with no mark means an inactive call.

What was measured:
Assay in all cases: log2 fold change, soluble protein after heating vs DMSO (PISA); higher = thermal stabilisation; K562 cells, 10 uM, 30 min; active = over 0.2 and 3.5 SD of the protein, either way, in both replicates (recomputed)
[1] = compound: CS(=O)(=O)c1ccc(-c2cnc(N)c(C(=O)Nc3ccccc3)n2)cc1
In short: (§1)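 K562 cells at 2×10^6 cells/mL were treated for 30 min with 10 μM compound, and aliquots were heated for 3 min over 48°C-58°C before pooling. Extraction used PBS with 0.5% NP-40 at 4°C, and soluble protein was the supernatant after 21,000xg for 90 min, measured by TMTpro 16plex LC-MS/MS with channel sums equalised. Thermal stability values, relative to control samples and from duplicates, are log2 fold changes.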

[2] = compound: C[C@@H](Oc1cc(-c2cnn(C3CCNCC3)c2)cnc1N)c1c(Cl)ccc(F)c1Cl [crizotinib]
In short: as §1

[3] = compound: C[C@@H]1COCCN1C2=NC(=NC(=C2)C3(CC3)S(=O)(=O)C)C4=C5C=CNC5=CC=C4
In short: as §1

[4] = compound: C[C@H](C1=CC=C(C=C1)C(=O)NC2=C3C=CNC3=NC=C2)N
In short: as §1

[5] = compound: C[C@H](Nc1ncnc2nc[nH]c12)c1cc2cccc(Cl)c2c(=O)n1-c1ccccc1 [duvelisib]
In short: as §1

[6] = compound: Cc1cc(Nc2cc(CN3CCOCC3)c3nc(C)c(Cc4ccc(Cl)cc4F)n3n2)n[nH]1 [gandotinib]
In short: as §1

[7] = compound: Cc1cc(Nc2cc(N3CCN(C)CC3)nc(Sc3ccc(NC(=O)C4CC4)cc3)n2)n[nH]1 [tozasertib]
In short: as §1

[8] = compound: Cc1cc(SCc2sc(-c3ccc(C(F)(F)F)cc3)nc2C)ccc1OCC(=O)O
In short: as §1

[9] = compound: Cc1ccc(-n2nc(C(C)(C)C)cc2NC(=O)Nc2ccc(OCCN3CCOCC3)c3ccccc23)cc1 [doramapimod]
In short: as §1

[10] = compound: Cc1ccc(C(=O)N(CCCN)[C@@H](c2nc3cc(Cl)ccc3c(=O)n2Cc2ccccc2)C(C)C)cc1 [ispinesib]
In short: as §1

[11] = compound: Cc1ccc(NC(=O)c2ccc(CN3CC[C@H](N(C)C)C3)c(C(F)(F)F)c2)cc1Nc1nccc(-c2cncnc2)n1 [bafetinib]
In short: as §1

[12] = compound: Cc1cccc(CC(=O)N2CCc3c2ccc(-c2cn(C)c4ncnc(N)c24)c3F)n1
In short: as §1

[13] = compound: Cc1cn(-c2cc(NC(=O)c3ccc(C)c(Nc4nccc(-c5cccnc5)n4)c3)cc(C(F)(F)F)c2)cn1 [nilotinib]
In short: as §1

[14] = compound: Cc1nc(Nc2n[nH]c3c2CN(C(=O)N[C@H](CN(C)C)c2ccccc2)C3(C)C)c2sccc2n1
In short: as §1

[15] = compound: Cc1nc(Nc2ncc(C(=O)Nc3c(C)cccc3Cl)s2)cc(N2CCN(CCO)CC2)n1 [dasatinib]
In short: as §1

[16] = compound: Cc1ncc(-c2ccnc(Nc3ccc(S(C)(=O)=O)cc3)n2)n1C(C)C
In short: as §1

[17] = compound: Cn1cc(-c2ccc3c(c2)CCN3C(=O)Cc2cccc(C(F)(F)F)c2)c2c(N)ncnc21
In short: as §1

[18] = compound: Cn1cc(-c2ccc3nnc(C(F)(F)c4ccc5ncccc5c4)n3n2)cn1
In short: as §1

[19] = compound: Cn1cncc1[C@@](N)(c1ccc(Cl)cc1)c1ccc2c(c1)c(-c1cccc(Cl)c1)cc(=O)n2C [tipifarnib]
In short: as §1

[20] = compound: FC(F)(F)c1ccc(/C=C/c2nc(COc3ccc(CCCCn4ccnn4)cc3)co2)cc1 [mubritinib]
In short: as §1

Chain of UniProt Q8N0T1 (Q8N0T1 whole entry, looked up): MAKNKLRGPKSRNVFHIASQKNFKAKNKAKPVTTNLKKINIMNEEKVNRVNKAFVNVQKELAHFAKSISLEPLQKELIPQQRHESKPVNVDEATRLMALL
Chain of UniProt Q9BQY4 (Q9BQY4 whole entry, looked up): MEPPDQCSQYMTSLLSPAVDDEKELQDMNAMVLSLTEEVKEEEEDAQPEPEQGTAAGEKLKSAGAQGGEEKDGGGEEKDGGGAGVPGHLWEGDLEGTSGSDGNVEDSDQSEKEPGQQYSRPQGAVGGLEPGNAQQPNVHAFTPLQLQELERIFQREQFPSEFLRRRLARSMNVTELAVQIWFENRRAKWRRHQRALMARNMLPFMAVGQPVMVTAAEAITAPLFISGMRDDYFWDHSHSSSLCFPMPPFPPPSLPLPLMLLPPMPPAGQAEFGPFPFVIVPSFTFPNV
Chain of UniProt O15027 (O15027 whole entry, looked up): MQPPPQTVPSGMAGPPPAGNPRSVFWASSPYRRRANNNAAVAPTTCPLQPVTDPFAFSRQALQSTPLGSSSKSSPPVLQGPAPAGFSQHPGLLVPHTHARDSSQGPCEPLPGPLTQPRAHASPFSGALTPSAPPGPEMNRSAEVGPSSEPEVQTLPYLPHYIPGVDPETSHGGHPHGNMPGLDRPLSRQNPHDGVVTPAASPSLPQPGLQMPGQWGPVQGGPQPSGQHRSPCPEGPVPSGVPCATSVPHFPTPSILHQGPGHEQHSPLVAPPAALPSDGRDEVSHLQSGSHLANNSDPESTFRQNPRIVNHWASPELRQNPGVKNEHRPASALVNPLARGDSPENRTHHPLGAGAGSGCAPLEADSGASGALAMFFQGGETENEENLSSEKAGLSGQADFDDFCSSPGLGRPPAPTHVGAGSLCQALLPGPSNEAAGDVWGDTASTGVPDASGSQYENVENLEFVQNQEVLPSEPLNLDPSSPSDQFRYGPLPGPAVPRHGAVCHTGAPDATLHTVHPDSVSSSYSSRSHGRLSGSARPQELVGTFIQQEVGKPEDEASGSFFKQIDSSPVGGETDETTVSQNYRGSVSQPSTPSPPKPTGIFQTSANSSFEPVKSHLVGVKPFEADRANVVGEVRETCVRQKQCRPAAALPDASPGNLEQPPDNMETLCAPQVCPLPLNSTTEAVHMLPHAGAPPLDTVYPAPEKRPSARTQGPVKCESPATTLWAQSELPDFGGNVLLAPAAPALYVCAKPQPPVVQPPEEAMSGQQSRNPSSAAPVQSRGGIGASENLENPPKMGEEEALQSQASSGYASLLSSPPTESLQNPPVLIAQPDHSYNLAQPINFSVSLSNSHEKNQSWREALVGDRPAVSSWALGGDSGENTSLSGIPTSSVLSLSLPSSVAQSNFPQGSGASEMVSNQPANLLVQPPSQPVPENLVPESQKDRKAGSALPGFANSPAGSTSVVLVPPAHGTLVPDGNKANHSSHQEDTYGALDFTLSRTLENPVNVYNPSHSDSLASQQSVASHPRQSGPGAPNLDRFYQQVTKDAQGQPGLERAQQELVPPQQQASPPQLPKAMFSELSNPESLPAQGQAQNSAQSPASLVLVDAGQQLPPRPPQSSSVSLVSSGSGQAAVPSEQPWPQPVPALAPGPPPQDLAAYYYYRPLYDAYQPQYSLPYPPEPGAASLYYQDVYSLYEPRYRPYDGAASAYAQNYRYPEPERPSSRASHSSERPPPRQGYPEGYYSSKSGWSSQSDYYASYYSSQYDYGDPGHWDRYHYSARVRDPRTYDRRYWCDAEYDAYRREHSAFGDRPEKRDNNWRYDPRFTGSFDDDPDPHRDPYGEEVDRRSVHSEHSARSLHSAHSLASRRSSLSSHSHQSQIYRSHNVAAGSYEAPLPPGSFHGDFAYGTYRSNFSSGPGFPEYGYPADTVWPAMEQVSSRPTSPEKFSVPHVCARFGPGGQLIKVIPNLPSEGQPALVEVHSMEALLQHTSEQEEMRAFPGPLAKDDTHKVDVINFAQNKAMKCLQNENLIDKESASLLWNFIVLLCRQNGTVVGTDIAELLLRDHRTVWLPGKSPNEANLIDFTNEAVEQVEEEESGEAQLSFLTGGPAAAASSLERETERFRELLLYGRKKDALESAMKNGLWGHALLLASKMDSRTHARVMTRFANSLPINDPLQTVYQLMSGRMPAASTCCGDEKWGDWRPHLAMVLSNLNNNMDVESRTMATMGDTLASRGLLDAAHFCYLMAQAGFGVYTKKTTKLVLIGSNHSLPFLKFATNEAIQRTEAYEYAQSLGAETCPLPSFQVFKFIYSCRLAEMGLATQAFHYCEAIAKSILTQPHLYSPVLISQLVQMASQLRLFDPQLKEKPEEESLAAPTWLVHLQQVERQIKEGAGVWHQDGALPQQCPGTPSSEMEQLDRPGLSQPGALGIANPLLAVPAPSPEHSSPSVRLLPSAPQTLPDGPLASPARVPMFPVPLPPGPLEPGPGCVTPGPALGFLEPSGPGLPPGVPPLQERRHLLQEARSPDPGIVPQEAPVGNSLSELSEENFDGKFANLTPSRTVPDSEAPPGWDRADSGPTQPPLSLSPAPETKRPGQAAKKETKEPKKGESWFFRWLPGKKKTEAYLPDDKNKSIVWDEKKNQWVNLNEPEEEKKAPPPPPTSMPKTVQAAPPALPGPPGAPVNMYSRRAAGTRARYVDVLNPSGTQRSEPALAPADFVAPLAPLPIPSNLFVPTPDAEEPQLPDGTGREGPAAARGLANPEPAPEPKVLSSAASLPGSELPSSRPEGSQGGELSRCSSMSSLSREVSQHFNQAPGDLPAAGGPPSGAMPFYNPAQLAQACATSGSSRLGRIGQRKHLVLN
Chain of UniProt P41440 (P41440 whole entry, looked up): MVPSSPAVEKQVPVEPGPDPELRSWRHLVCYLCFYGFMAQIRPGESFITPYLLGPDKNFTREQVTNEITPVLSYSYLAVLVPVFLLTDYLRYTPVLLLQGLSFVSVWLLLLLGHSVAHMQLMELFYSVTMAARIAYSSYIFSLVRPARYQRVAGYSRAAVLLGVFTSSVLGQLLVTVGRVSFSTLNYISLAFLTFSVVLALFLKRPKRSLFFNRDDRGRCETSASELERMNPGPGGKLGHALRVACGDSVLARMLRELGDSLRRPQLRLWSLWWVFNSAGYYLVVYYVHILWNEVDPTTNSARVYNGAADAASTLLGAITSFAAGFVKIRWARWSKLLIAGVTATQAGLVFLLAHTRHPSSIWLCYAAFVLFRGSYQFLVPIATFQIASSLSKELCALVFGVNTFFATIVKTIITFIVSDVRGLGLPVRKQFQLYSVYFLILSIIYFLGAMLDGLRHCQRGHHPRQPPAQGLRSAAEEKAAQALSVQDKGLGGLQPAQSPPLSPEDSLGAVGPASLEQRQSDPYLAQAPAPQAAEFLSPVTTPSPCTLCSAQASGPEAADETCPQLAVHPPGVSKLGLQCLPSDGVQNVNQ
Chain of UniProt Q8IZV5 (Q8IZV5 whole entry, looked up): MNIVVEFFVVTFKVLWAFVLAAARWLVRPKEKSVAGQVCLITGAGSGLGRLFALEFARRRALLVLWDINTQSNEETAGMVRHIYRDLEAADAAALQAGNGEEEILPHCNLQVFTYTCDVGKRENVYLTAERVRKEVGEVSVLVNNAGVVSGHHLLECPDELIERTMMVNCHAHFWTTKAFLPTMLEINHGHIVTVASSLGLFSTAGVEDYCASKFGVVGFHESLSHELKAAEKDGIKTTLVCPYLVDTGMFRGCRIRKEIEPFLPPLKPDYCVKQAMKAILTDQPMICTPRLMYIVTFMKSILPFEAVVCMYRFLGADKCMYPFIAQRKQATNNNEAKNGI
Chain of UniProt Q5T8P6 (Q5T8P6 whole entry, looked up): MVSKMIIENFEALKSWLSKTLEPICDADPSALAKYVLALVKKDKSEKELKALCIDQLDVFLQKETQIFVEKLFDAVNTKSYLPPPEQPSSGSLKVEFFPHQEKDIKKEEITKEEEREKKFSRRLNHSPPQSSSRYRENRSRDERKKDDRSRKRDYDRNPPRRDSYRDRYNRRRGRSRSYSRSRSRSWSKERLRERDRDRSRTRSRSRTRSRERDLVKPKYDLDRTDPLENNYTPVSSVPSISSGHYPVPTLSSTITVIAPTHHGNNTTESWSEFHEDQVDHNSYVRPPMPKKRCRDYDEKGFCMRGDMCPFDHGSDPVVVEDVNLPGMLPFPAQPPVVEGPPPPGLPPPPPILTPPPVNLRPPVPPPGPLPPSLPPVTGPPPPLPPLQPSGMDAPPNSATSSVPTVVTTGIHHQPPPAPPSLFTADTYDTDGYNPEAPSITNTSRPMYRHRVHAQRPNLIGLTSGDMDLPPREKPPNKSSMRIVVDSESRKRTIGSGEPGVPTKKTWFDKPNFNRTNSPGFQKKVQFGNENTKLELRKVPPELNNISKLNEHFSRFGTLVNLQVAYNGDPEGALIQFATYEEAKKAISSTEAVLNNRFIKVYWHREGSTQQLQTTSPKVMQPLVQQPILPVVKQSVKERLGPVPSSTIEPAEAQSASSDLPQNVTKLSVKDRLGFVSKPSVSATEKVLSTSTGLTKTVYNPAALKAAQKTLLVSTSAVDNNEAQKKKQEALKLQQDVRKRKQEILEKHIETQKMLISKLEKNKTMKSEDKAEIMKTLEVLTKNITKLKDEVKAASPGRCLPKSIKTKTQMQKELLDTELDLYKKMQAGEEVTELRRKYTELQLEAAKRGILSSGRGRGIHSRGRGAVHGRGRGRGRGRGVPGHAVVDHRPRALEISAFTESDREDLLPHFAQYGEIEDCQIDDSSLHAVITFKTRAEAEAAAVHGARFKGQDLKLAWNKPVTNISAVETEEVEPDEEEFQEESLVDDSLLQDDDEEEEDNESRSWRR
Chain of UniProt O00584 (O00584 whole entry, looked up): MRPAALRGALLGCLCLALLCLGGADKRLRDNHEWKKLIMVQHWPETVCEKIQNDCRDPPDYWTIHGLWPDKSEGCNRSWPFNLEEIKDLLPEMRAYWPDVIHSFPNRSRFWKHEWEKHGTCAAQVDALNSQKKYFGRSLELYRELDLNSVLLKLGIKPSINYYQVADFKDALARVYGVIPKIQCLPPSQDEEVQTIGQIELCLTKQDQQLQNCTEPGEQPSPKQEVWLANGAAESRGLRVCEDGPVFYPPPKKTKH

| Target | log2 fold change [1] | log2 fold change [2] | log2 fold change [3] | log2 fold change [4] | log2 fold change [5] | log2 fold change [6] | log2 fold change [7] | log2 fold change [8] | log2 fold change [9] | log2 fold change [10] | log2 fold change [11] | log2 fold change [12] | log2 fold change [13] | log2 fold change [14] | log2 fold change [15] | log2 fold change [16] | log2 fold change [17] | log2 fold change [18] | log2 fold change [19] | log2 fold change [20] |
| --- | --- | --- | --- | --- | --- | --- | --- | --- | --- | --- | --- | --- | --- | --- | --- | --- | --- | --- | --- | --- |
| SEC16A isoform 5 (UniProt O15027) | -0.032 | -0.231 | -0.113 | 0.143 | 0.004 | 0.087 | -0.014 | 0.118 | 0.023 | -0.119 | 0.023 | 0.096 | 0.017 | -0.048 | -0.169 | 0.021 | -0.006 | -0.051 | 0.012 | -0.081 |
| RAVER1 (UniProt E9PAU2) | 0.061 | 0.049 | 0.188 | -0.381 | 0.066 | -0.091 | 0.264 | 0.132 | 0.002 | -0.171 | -0.155 | 0 | -0.091 | -0.319 | -0.309 | -0.299 | 0.155 | 0.011 | -0.351 | 0.134 |
| SEH1L isoform 1 (UniProt Q96EE3) | -0.03 | 0.04 | -0.008 | -0.028 | 0.016 | -0.069 | 0.011 | 0.01 | 0.011 | 0.054 | -0.083 | 0.051 | 0.012 | -0.081 | -0.008 | -0.028 | 0.015 | -0.037 | -0.11 | 0.031 |
| RAC1 (UniProt P63000) | -0.094 | 0 | -0.04 | -0.06 | 0.001 | -0.037 | 0.065 | -0.044 | 0.112 | 0.024 | 0.184 | -0.017 | 0.073 | 0.045 | 0.007 | 0.048 | 0.024 | -0.037 | 0.106 | 0.026 |
| RHOXF2 (UniProt Q9BQY4) | 0.027 | 0.001 | 0.073 | 0.018 | 0.04 | -0.045 | -0.029 | -0.092 | 0.008 | 0.009 | -0.05 | -0.215 (active) | 0.009 | -0.007 | 0.053 | -0.058 | 0.008 | -0.035 | 0.048 | 0.06 |
| RUFY1 (UniProt Q96T51) | -0.04 | -0.003 | -0.034 | 0.075 | -0.005 | -0.029 | 0.166 | 0.118 | 0.032 | -0.065 | -0.052 | 0.077 | -0.066 | -0.086 | -0.11 | 0.067 | -0.061 | 0.05 | -0.062 | -0.001 |
| RBIS (UniProt Q8N0T1) | -0.157 | -0.097 | -0.086 | 0.069 | -0.028 | 0.053 | -0.014 | -0.045 | 0.062 | 0.009 | 0.012 | -0.058 | -0.058 | 0.101 | 0.008 | -0.079 | 0.023 | 0.004 | -0.02 | 0.021 |
| RBM33 (UniProt Q96EV2) | -0.01 | 0.058 | -0.063 | -0.077 | 0.016 | 0.03 | -0.019 | 0.043 | -0.022 | -0.085 | -0.055 | 0.012 | -0.036 | -0.143 | 0.013 | -0.11 | 0.024 | -0.013 | 0.085 | -0.004 |
| RPS2 (UniProt P15880) | -0.045 | 0.043 | -0.369 | 0.286 | -0.162 | 0.202 | -0.007 | 0.007 | 0.131 | -0.162 | 0.284 | 0 | 0 | 0.198 | 0.13 | -0.035 | -0.216 | -0.105 | 0.077 | -0.095 |
| SLC19A1 (UniProt P41440) | -0.097 | 0.086 | 0.041 | -0.088 | 0.135 | -0.107 | -0.04 | 0.012 | -0.037 | 0.083 | 0.11 | 0.039 | 0.01 | 0.012 | 0.024 | 0.026 | 0.103 | -0.026 | 0.051 | 0.074 |
| RPS5 (UniProt P46782) | -0.081 | 0 | -0.255 | 0.176 | -0.081 | 0.108 | 0.029 | 0.017 | 0.069 | -0.073 | 0.2 | 0.002 | 0.046 | 0.178 | 0.069 | -0.035 | -0.122 | -0.08 | 0.042 | 0.007 |
| RBM26 isoform 2 (UniProt Q5T8P6) | -0.012 | 0.03 | 0.374 | -0.154 | 0.022 | -0.056 | 0.036 | 0.136 | -0.036 | -0.089 | -0.003 | 0.058 | -0.088 | -0.432 | -0.176 | 0.021 | 0.12 | 0.168 | -0.033 | 0.045 |
| RPS15 (UniProt P62841) | 0.032 | 0 | -0.174 | 0.45 (active) | -0.078 | 0.137 | -0.071 | -0.045 | 0.032 | -0.003 | 0.087 | -0.09 | 0.033 | 0.221 | 0.133 | -0.106 | -0.194 | -0.027 | 0.082 | -0.044 |
| RPS19 (UniProt P39019) | -0.12 | 0.023 | -0.309 | 0.182 | -0.11 | 0.201 | 0.033 | 0.018 | 0.05 | -0.081 | 0.242 | -0.026 | 0.046 | 0.181 | 0.083 | -0.021 | -0.11 | -0.068 | 0.055 | -0.037 |
| RDH10 (UniProt Q8IZV5) | -0.016 | 0.087 | 0.116 | -0.011 | 0.015 | -0.111 | -0.009 | -0.003 | -0.016 | 0.036 | -0.031 | 0.15 | 0.051 | -0.032 | 0.237 (active) | -0.014 | 0.37 (active) | 0.183 | 0.028 | 0.106 |
| RNASET2 (UniProt O00584) | 0.033 | -0.35 (active) | 0.027 | 0.08 | 0.045 | 0.01 | -0.011 | -0.037 | -0.013 | -0.149 | -0.261 (active) | -0.006 | 0.016 | -0.002 | -0.031 | -0.034 | -0.065 | 0.027 | 0.067 | 0.021 |
